A word on the AC50: it is the concentration at which the activity in the assay is half-maximal.

The values that follow come from PubChem BioAssay AID1851 (National Center for Advancing Translational Sciences (NCATS), 2009).

The structures appear in SMILES notation. Hit rate of the full screen: of about 16,000 compounds, about 5,700 (36%) were called active. Not shown: some 24% with an inconclusive outcome. The list shows a part of the results. A number with no mark means an inactive call. Calls come from the whole dose curve; as a rule, active = well fitted curve in the direction sought with a large enough effect; inconclusive = small, poorly fitted or top-dose-only effect, or effect the other way; inactive = no such curve, though single readings can be large or run the other way.
% is set by controls: 0 for no effect and ±100 for the full control effect.

Cytochrome P450 1A2 (Homo sapiens), sequence (P05177 whole entry, looked up): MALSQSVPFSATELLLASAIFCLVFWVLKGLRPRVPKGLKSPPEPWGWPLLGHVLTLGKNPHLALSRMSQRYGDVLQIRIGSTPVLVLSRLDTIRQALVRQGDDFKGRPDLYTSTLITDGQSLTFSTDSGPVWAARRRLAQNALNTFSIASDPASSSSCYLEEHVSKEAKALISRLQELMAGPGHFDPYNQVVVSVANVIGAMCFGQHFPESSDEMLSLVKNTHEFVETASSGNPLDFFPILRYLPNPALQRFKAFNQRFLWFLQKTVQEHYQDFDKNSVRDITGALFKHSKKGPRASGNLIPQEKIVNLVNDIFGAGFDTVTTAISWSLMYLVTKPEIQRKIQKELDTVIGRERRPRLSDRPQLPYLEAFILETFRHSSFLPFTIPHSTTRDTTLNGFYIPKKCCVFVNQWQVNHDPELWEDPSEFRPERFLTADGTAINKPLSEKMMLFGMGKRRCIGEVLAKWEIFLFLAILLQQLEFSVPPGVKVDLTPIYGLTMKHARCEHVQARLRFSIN

In the experiment the target is Cytochrome P450 1A2 (Homo sapiens) (UniProt P05177). Put plainly: Cytochrome panel assay with activity outcomes. The following applies: recombinant CYP, pro-luciferin dealkylation, luminescence, p450-cyp1a2; series mostly up to 57.1 µM; activity, negative = inhibition: at the top concentration. The protocol:
The P450 gene superfamily is involved in the metabolism and clearance of xenobiotics. This assay used various human CYP P450 isozymes to measure the dealkylation of various pro-luciferin substrates to luciferin. The luciferin is then measured by luminescence after the addition of a luciferase detection reagent. Pro-luciferin substrate concentration in the assay was equal to its KM for its CYP P450 isozyme. Inhibitors and some substrates limit the production of luciferin, and decrease measured luminescence.
NCGC Assay Protocol Summary:
1, Reagent, 2 uL, Isozyme and Pro-Luciferin
2, Library compounds, 23 nl, 40 uM to 0.24 nM dilution series
3, Controls, 23 nl, Isozyme specific inhibitor
4, Reagent, 2 uL, NADPH regeneration solution
5, Incubation time, 60 min, Isozyme specific temperature
6, Reagent, 4ul, Detection reagent
7, Incubation time, 20 min, Isozyme specific temperature
8, Detection, 1 sec, ViewLux luminescent read
The luciferase-based P450-GloTM Screening Systems were obtained from Promega (Madison, WI) for CYP 1A2 (V9770), CYP 2C9 (V9790), CYP2 C19 (V9880), CYP 2D6 (V9890), and CYP 3A4 Luciferin-PPXE (V9910) and were adapted for 1,536-well microplates and an automated protocol. The control compounds furafylline for 1A2 (F124), sulfaphenazole for CYP 2C9 (S0758), ketoconazole for CYP 2C19 (K1003), quinidine for 2D6 (Q3625), and ketoconazole for 3A4 (K1003) were purchased from Sigma Aldrich (St. Louis, MO). Recombinant P450 enzymes were obtained from baculovirus constructs expressed in insect cells (BD/Gentest).
Medium-binding white solid Kalypsys plates used. Mixtures kept on ice. 1A2: 10 nM 1A2, 100 uM Luc-ME, 100 mM KPO4; 2C9: 10 nM 2C9, 100 uM Luc-H, 25 mM KPO4; 2C19: 5 nM 2C19, 10 uM Luc-H EGE, 50 mM KPO4; 2D6: 5 nM 2D6, 30 uM Luc-ME EGE, 100 mM KPO4; 3A4: 10 nM, 25 uM Luc-PPXE. All amounts are reflected in their final concentration, working concentration is 2x.
NADPH regeneration solution: 1.3 mM NADP+, 3.3 mM glucose-6-phosphate, 3.3 mM MgCl2, 0.4 U/mL glucose-6-phosphate dehydrogenase for all isozymes, 200 mM KPO4 for 3A4. Mixture prepared at RT but kept on ice during automated run.
RT incubation in auxilliary plate hotel for 1A2, 2D6, and 3A4; 37C for 2C9 and 2C19.
Keywords: P450, CYP1A2, CYP2C19, CYP2C9, CYP2D6, CYP3A4, Luciferase, MLSMR, MLSCN, NIH Roadmap, qHTS, NCGC
For `CCOc1ccc(CCNC(=O)C2CC(=O)N(C3CCCC3)C2)cc1OCC` (stereo not drawn), the AC50 is 10 µM (active). Turning to `CO[C@@H]1COC(=O)[C@H](COCc2ccccc2)NC(=O)C/C=C\[C@@H](C)[C@H](OC)COC(=O)[C@H](COCc2ccccc2)NC(=O)C/C=C\[C@H]1C`, the activity, negative = inhibition is -19.7% [at 11.4 µM]. As for `CCOC(=O)c1ccc(NC(=O)C2(c3ccc(OC)cc3)CCOCC2)cc1`, the “activity, negative = inhibition” value is -4.73%. For the compound `CN(Cc1cccc2ccccc12)Cc1cccc2ccccc12`, the AC50 is 3.16 µM (active).

Consider `CCOC(=O)Cc1c(C)nc2c(C#N)c[nH]n2c1=O`, for which the “activity, negative = inhibition” value was -19.7%. Take `Cc1cccc(Sc2c([N+](=O)[O-])ncn2C)n1`: the “activity, negative = inhibition” value was 14.5%.

Take `Cc1ccc(-n2[nH]c(=O)c3cccnc32)cc1`: the AC50 was 2.51 µM (active).

Take `COc1ccc(-n2c(=O)c(C)nc3cnc(Nc4cccc(OC)c4)nc32)cc1`: the AC50 is 15.8 µM (active). Consider `COc1cc(C2C(C#N)=C(N)N(c3sc4c(c3C#N)CCCC4)C3=C2C(=O)CC(C)(C)C3)cc(OC)c1OC` (stereo not drawn), for which the “activity, negative = inhibition” value is -11%. Still for that read-out and setting: the value for `O=C(Oc1ccc2c(c1)CN(Cc1ccccc1)CO2)c1ccccc1` was -14.3% [at 2.29 µM]. On to `CCOC(=O)CSc1cc(CS(=O)c2ccc(Cl)cc2)nc(-c2ccccc2)n1` (stereo not drawn), for which the AC50 was 10 µM (active). On to `CO[C@H]1COC(=O)[C@H]2CCCN2C(=O)C/C=C\[C@@H](C)[C@H](OC)COC(=O)[C@@H](OCc2ccccc2)/C=C\[C@@H]1C`, for which the “activity, negative = inhibition” value was -3.46% [at 11.4 µM]. Turning to `FC(F)(F)c1cc(C(F)(F)F)c2ccc(N/N=C/c3cccc(Cl)c3)nc2n1`, the AC50 is 2.51 µM (active). Regarding `CCc1cc2c(nc1CC)CCN(CC/C(C)=N/O[C@@H]1O[C@H](COC(C)=O)[C@H](OC(C)=O)[C@H](OC(C)=O)[C@H]1OC(C)=O)C2`, the activity, negative = inhibition is 0.132% [at 11.4 µM]. With `CN1CCN(c2ncnc3ccc(-c4ccccc4C#N)cc23)CC1`, the AC50 is 3.16 µM (active). For the compound `N#CC1=C(SCC(N)=O)NC2=C(C(=O)c3ccccc32)C1c1ccc(Cl)cc1` (stereo not drawn), the AC50 is 0.631 µM (active). As for `CC(C)CC(=O)N1CCN(Cc2cccc(F)c2)CC1`, the “activity, negative = inhibition” value was -7.54%.

Turning to `C[N+](C)(N)Cc1csc(-c2ccc(Cl)cc2)n1`, the activity, negative = inhibition was -4.22% [at 2.29 µM].

With `O=C(c1cccc(F)c1)N1CCC[C@@]2(CCN(c3cccc(-c4ccccc4)c3)C2)C1`, the AC50 was 15.8 µM (active).

Consider `CCNC(=O)C/C(C)=N/NC(=O)C12CC3CC(CC(C3)C1)C2`, for which the “activity, negative = inhibition” value is 12.5%.

As for `CCc1c2c(nc3cccc(OC)c13)OC(CC)C2` (stereo not drawn), the half-maximal activity concentration (AC50) was 2 µM (active). For `CCn1nnnc1SCC(=O)c1ccc2c(c1)OCCO2`, the AC50 is 8.91 µM (active). With `CC(C)C[C@@H](N)C(=O)Nc1ccc2ccccc2c1`, the AC50 is 1.58 µM (active). Same read-out and setting: the value for `N=C(N)SCc1cccc2c(=O)cc(-c3ccccc3)oc12` was 0.126 µM (active).

Consider `CC(=O)Nc1ccc(S(=O)(=O)NC(CC(=O)NCCCN2CCOCC2)C(C)C)cc1` (stereo not drawn), for which the “activity, negative = inhibition” value was 1.91%.

For the compound `COc1cccc(/C(O)=C2/C(=O)C(=O)N(c3ccccn3)C2c2ccc(OC)c(OC)c2)c1` (stereo not drawn), the “activity, negative = inhibition” value was 12%. Regarding `Cc1ccc(-n2c(C)nc3c(cnn3-c3ccc(F)cc3)c2=O)cc1C`, the AC50 is 2.51 µM (active). With `CCCNC(=O)OC[C@H]1O[C@@H](CCO/N=C\[C@@H](NS(=O)(=O)c2ccc(C)cc2)[C@H](C)/C=C\CC(=O)OC)C=C[C@@H]1Oc1ccc(OC)cc1`, the activity, negative = inhibition was 2.17% [at 11.4 µM].

In the case of `Nc1ccc(N2CCN(C(=O)c3ccco3)CC2)cc1`, the “activity, negative = inhibition” value was 16.2%.

On to `Cn1c(=O)c2[nH]c(COCc3nc4c([nH]3)c(=O)n(C)c(=O)n4C)nc2n(C)c1=O`, for which the activity, negative = inhibition was 4.47% [at 2.29 µM].

`O=C(O)/C=C(/C(=O)O)[C@]12CCN3CC4=CCO[C@@H]5CC(=O)N[C@@H]1[C@H]5[C@H]4C[C@H]32`: the activity, negative = inhibition was -15% [at 2.29 µM]. Still for that read-out and setting: the value for `CN(C)Cc1cc(O)c(O)c(CN(C)C)c1` was -8.6% [at 11.4 µM]; that for `C[C@H]1CCCC2(CC[N+](C)(CCC[N+](C)(C)C)CC2)C1` (stereo partly drawn) was -9.21% [at 11.4 µM]. Regarding `CC(C)c1ccc2c(c1)C(c1ccc(N3CCOCC3)cc1)=NNC(c1cccs1)=N2`, the AC50 was 3.16 µM (active). On the same count and under the same terms, for `C=C1C(=O)C=C2CN(C(=O)c3ccccc3)[C@@](Cc3ccc(OC)cc3)(C(=O)OC)[C@@H]12` the value was 15.8 µM (active); for `COc1ccc2cc3cc(C(=O)NCCN4CCN(c5ccccc5F)CC4)oc3nc2c1`, 15.8 µM (active). Regarding `CCOC(=O)Cn1c(CN(Cc2ccccc2)Cc2ccccc2)nc2c1c(=O)[nH]c(=O)n2C`, the “activity, negative = inhibition” value was -22.4%. Consider `NC(=O)C1(N2CCCCC2)CCN(C(=O)c2ccc(-n3cnnn3)cc2)CC1`, for which the “activity, negative = inhibition” value is -6.42%. Take `CN(Cc1ccco1)c1ccnc(-c2ccoc2)n1`: the AC50 was 12.6 µM (active). Take `CCn1c(CC(=O)Nc2ccc(C)cc2)nnc1SCC(=O)NCCc1ccccc1`: the “activity, negative = inhibition” value is 12.5%. Consider `Cc1ccc(OCC(=O)NNC(=O)c2cc3ccccc3o2)cc1`, for which the “activity, negative = inhibition” value was -13.1%.

Take `CCN(CC)CC[n+]1ccc2c(C)c3[nH]c4ccc(O)cc4c3c(C)c2c1`: the AC50 is 3.16 µM (active). Take `CCn1c(CNC(=O)COc2ccc(C(C)C)cc2)nnc1SCC(=O)Nc1cc(F)ccc1C`: the “activity, negative = inhibition” value was -7%. On to `Cc1ccc(-c2nnc(-c3ccc(NC(=O)c4cccs4)cc3)o2)cc1`, for which the “activity, negative = inhibition” value was -23.1%. Same read-out and setting: for `CCN(CC)c1ccc(NC(=O)c2cnn(CC)c2)cc1` the value was -3.68%. In the case of `Cc1nc2cnc(N(C)C)nc2n(CCC#N)c1=O`, the AC50 was 10 µM (active).

`CC(=O)N1CCC2(CCCN(c3ncccn3)C2)CC1`: the “activity, negative = inhibition” value is -19.5%. With `COc1cc2cc3c(N)c(C(=O)Nc4sc(C)c(C)c4C#N)sc3nc2cc1OC`, the “activity, negative = inhibition” value was -27.6%.
